Cruzain Triton: qHTS Assay for Promiscuous and Specific Inhibitors of Cruzain (with detergent); actives 0.43% (n = 200,000); Cruzipain (Trypanosoma cruzi), P25779; Potency, µM, most hits filed as inhibitors; purified cruzain, Z-FR-AMC fluorescence, 0.01% Triton; also: nearly all actives have a fitted effect of over 40% in size
Target sequence (P25779 123-467 limits assumed): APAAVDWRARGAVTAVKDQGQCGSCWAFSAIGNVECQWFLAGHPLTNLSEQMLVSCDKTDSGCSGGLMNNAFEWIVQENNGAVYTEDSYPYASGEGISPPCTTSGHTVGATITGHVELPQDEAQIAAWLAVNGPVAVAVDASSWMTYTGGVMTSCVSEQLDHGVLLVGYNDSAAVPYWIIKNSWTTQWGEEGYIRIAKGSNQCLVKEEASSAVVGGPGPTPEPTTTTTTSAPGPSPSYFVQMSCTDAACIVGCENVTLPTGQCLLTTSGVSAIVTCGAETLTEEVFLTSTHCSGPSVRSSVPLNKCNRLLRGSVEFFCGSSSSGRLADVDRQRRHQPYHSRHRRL
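Cruzain (1.5 nM) preincubated 15 min at RT with compound in 100 mM sodium acetate pH 5.5, 5 mM DTT, 0.01% Triton X-100. Reaction started with 2 uM Z-FR-AMC; AMC fluorescence (ex 360/em 450 nm) change over 60 s gave rate.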
Cruzain inh noDet: qHTS Assay for Promiscuous and Specific Inhibitors of Cruzain (without detergent). Potency, µM, usual class: inhibitors. purified cruzain, Z-FR-AMC fluorescence, no detergent. actives 2.3% (n = 200,000). Cruzipain (Trypanosoma cruzi), P25779; also: nearly all actives have a fitted effect of over 40% in size
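Detergent-free condition (0.00005% Triton X-100) in acetate buffer pH 5.5 with DTT. 1.5 nM enzyme and compound were pre-mixed 15 min, then 2 uM Z-FR-AMC substrate added; reaction progress from fluorescence change between first and third reads (60 s).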
Hits are given with their value. Most compounds without a hit are left out; they make up all but 2.5% or so of the library. Calls follow the shape of the dose curve; as a rule, active = well fitted curve in the direction sought with a large enough effect; inconclusive = small, poorly fitted or top-dose-only effect, or another doubt; inactive = no such curve, though single readings can be large; an effect the other way counts as inactive or inconclusive.

What do the screens show for `COc1cc2nc(NC(=O)c3ccc(S(=O)(=O)N4CCc5ccccc54)cc3)sc2cc1OC`?
Cruzain Triton: inactive; Cruzain inh noDet: inactive

Results for CCCCNC(=O)CC1C(=O)N(Cc2ccccc2)C(C)c2nc3ccccc3n21 (centres undefined) ?
Cruzain Triton: inactive; Cruzain inh noDet: 12.6µM

Results for CCCCc1ccc(NC(=O)COc2ccc(C(=O)Nc3ccccc3C)cc2)cc1 ?
Cruzain Triton: inactive; Cruzain inh noDet: 32µM

What do the screens show for `N#CCCN/N=C(\Cc1nc2ccccc2[nH]1)c1ccccc1`?
Cruzain Triton: inactive; Cruzain inh noDet: inactive

What do the screens show for `CCC(c1nnnn1Cc1ccco1)N(Cc1ccccc1OC)Cc1cc2cc(C)ccc2[nH]c1=O` (centres undefined)?
Cruzain Triton: inactive; Cruzain inh noDet: inactive

Results for CCCCOCCCn1c(-c2ccco2)nc2nc3ccccc3nc21 ?
Cruzain Triton: 28µM; Cruzain inh noDet: inconclusive

Results for CCc1ccccc1NC(=O)c1cc(-c2ccc(OC)cc2)on1 ?
Cruzain Triton: inactive; Cruzain inh noDet: inactive

What do the screens show for `Cc1cccc(C)c1NC(=O)c1cc(S(=O)(=O)N2CCc3ccccc3C2)ccc1F`?
Cruzain Triton: inactive; Cruzain inh noDet: inconclusive

How did Cc1ccc2[nH]c(=O)c(CN(Cc3cccs3)Cc3nnnn3CC3CCCO3)cc2c1 (centres undefined) do in these assays?
Cruzain Triton: inactive; Cruzain inh noDet: inconclusive

What do the screens show for `COc1cccc(C(=O)Nc2ccccc2-c2nc3ccccc3s2)c1`?
Cruzain Triton: inactive; Cruzain inh noDet: inactive

How did COc1cccc(Cn2cnc3c(NS(=O)(=O)c4ccc(Cl)cc4Cl)c(C)c(C)cc32)c1 do in these assays?
Cruzain Triton: inactive; Cruzain inh noDet: 31.6µM

What do the screens show for `Cc1cc2c(cc1C)CSC(c1ccc3ccccc3c1O)SC2`?
Cruzain Triton: inactive; Cruzain inh noDet: 25µM

How did COc1ccc(/C=C/C(=O)NCC(=O)N/N=C/c2cc(Br)ccc2OCc2ccccc2)cc1 do in these assays?
Cruzain Triton: inactive; Cruzain inh noDet: 6.31µM

Results for CC(C)CCNC(=O)CCCOc1ccccc1 ?
Cruzain Triton: inactive; Cruzain inh noDet: inactive

What do the screens show for `COc1cccc(-c2cc(C(=O)Nc3nc4ccccc4s3)c3ccccc3n2)c1`?
Cruzain Triton: inactive; Cruzain inh noDet: 12.6µM

How did CCNC(=O)CC1C(=O)N(c2ccc(F)cc2)C(=O)N1Cc1ccccn1 (centres undefined) do in these assays?
Cruzain Triton: inactive; Cruzain inh noDet: inactive

What do the screens show for `COc1ccc(C(C)=O)cc1CSc1nc2ccccc2c(=O)n1-c1ccccc1`?
Cruzain Triton: inactive; Cruzain inh noDet: inactive

How did CCOc1ccc(NC(C)=O)cc1N do in these assays?
Cruzain Triton: inactive; Cruzain inh noDet: inactive

How did Cc1ccc(-c2cc(-c3ccccc3O)nc(N/N=C/c3cccnc3)n2)cc1 do in these assays?
Cruzain Triton: inactive; Cruzain inh noDet: 25µM

What do the screens show for `O=C(NC(=S)NCc1ccc(-c2nc3ccccc3s2)cc1)c1ccco1`?
Cruzain Triton: inactive; Cruzain inh noDet: inconclusive

How did COc1ccc(N2CSC3=C(C#N)C(c4ccc(OC)c(OC)c4)CC(=O)N3C2)c(OC)c1 (centres undefined) do in these assays?
Cruzain Triton: inactive; Cruzain inh noDet: inactive

What do the screens show for `O=c1cc(-c2ccccc2)nc(SCc2nc(-c3cccc(C(F)(F)F)c3)no2)[nH]1`?
Cruzain Triton: inactive; Cruzain inh noDet: inactive

How did COc1ccc(Cl)cc1NC(=O)CCc1c(C)nc2c(c1C)c(=O)n(C)c(=O)n2C do in these assays?
Cruzain Triton: inactive; Cruzain inh noDet: inactive

Results for COc1ccccc1NC(=O)Cn1c(=O)n(CCc2ccccc2)c(=O)c2c3c(sc21)CN(C(C)=O)CC3 ?
Cruzain Triton: inactive; Cruzain inh noDet: inconclusive

What do the screens show for `CCOC(=O)c1cc(-c2ccccc2)sc1NC(=O)CCN1C(=O)c2ccccc2C1=O`?
Cruzain Triton: inactive; Cruzain inh noDet: inconclusive

How did COc1cc2c(cc1NC(=O)Nc1ccccc1)oc1ccccc12 do in these assays?
Cruzain Triton: inactive; Cruzain inh noDet: inconclusive

What do the screens show for `O=C(CSc1nc2ccccc2s1)N1c2ccccc2Sc2ccccc21`?
Cruzain Triton: inactive; Cruzain inh noDet: 16µM

What do the screens show for `COc1ccc(Br)c2c1-c1nc(NC(=O)c3ccc(F)cc3)sc1C2`?
Cruzain Triton: inactive; Cruzain inh noDet: inactive

What do the screens show for `C/C(=N/NC(=O)CSCc1ccc(Cl)cc1)c1cccc(NC(=O)c2ccccc2)c1`?
Cruzain Triton: inactive; Cruzain inh noDet: inconclusive

Results for Cc1ccc(C(=O)Nc2ccc(C(=O)/C=C/c3cccs3)cc2)cc1 ?
Cruzain Triton: inactive; Cruzain inh noDet: 25µM

Results for O=C(NCc1cn2ccsc2n1)c1cccc(C(F)(F)F)c1 ?
Cruzain Triton: inactive; Cruzain inh noDet: inactive

What do the screens show for `O=S(=O)(N/N=C/c1ccc(OC2CSC2)cc1)c1ccccc1`?
Cruzain Triton: inactive; Cruzain inh noDet: inactive

Results for CCCCC[C@H](O)/C=C/[C@@H]1[C@@H](C/C=C\CCCC(=O)O)[C@@H](O)C[C@@H]1O ?
Cruzain Triton: inactive; Cruzain inh noDet: inactive

What do the screens show for `COc1ccc(-c2cc(C(=O)NCc3ccc(F)cc3)c3c(-c4ccc(F)cc4)[nH]nc3n2)cc1OC`?
Cruzain Triton: inactive; Cruzain inh noDet: inconclusive

How did Cc1cc(-c2nc3cccnc3s2)ccc1NS(=O)(=O)c1ccc2c(c1)OCCO2 do in these assays?
Cruzain Triton: inactive; Cruzain inh noDet: inconclusive

What do the screens show for `COc1cccc(C2CC(=O)Nc3c2c(=O)nc2c(C)cccn32)c1OC` (centres undefined)?
Cruzain Triton: inactive; Cruzain inh noDet: inactive

What do the screens show for `COC(=O)C1CC1C(NC(=O)[C@H]1CCCCN1)c1ccccc1` (some centres undefined)?
Cruzain Triton: inactive; Cruzain inh noDet: inactive

Results for CN(Cc1ccccc1)c1ccc(-c2nc(-c3cccnc3)no2)cc1[N+](=O)[O-] ?
Cruzain Triton: inactive; Cruzain inh noDet: 25µM

What do the screens show for `COCCn1c(=NC(=O)c2ccc(S(=O)(=O)N3CCc4ccccc4C3)cc2)sc2cc(S(N)(=O)=O)ccc21`?
Cruzain Triton: inactive; Cruzain inh noDet: inconclusive

How did COc1ccc(Nc2nc(-c3sc(N)nc3C)cs2)cc1 do in these assays?
Cruzain Triton: 16µM; Cruzain inh noDet: 16µM

How did CN(CC(=O)O)CC(=O)O do in these assays?
Cruzain Triton: inactive; Cruzain inh noDet: inactive

What do the screens show for `CN1CCN(C2=C(Cl)C(=O)N(c3ccc(Cl)c(Cl)c3)C2=O)CC1`?
Cruzain Triton: 2.8µM; Cruzain inh noDet: 2.5µM

Results for Cc1cccc(-c2nc(SCCCOc3ccc(Cl)c(C)c3)n3[nH]c(=O)cc3n2)c1 ?
Cruzain Triton: inactive; Cruzain inh noDet: inactive

What do the screens show for `Oc1nc(Nc2ccc(Cl)cc2Cl)sc1/C=C1\C=Nc2ccccc21`?
Cruzain Triton: inactive; Cruzain inh noDet: 25.1µM

How did O=C(c1cccc(N2C(=O)C3CC=CCC3C2=O)c1)N1CCN(c2ccccc2)CC1 (centres undefined) do in these assays?
Cruzain Triton: 22µM; Cruzain inh noDet: 16µM

What do the screens show for `Cc1ccc(C)c(CN2C(=O)c3ccccc3S(=O)(=O)c3ccc(C(=O)N4CCCC4)cc32)c1`?
Cruzain Triton: inactive; Cruzain inh noDet: inconclusive

What do the screens show for `O=[N+]([O-])c1ccc(O)c(N=Cc2sc3ccccc3c2O)c1`?
Cruzain Triton: inactive; Cruzain inh noDet: 13µM

How did CC1Cc2ccccc2N1C(=O)CSc1nnc(-c2ccccc2)c(-c2ccccc2)n1 (centres undefined) do in these assays?
Cruzain Triton: inactive; Cruzain inh noDet: 16µM

What do the screens show for `COc1ccc(-c2csc3nc(-c4cccnc4)nc(N4CCC(C(N)=O)CC4)c23)cc1OC`?
Cruzain Triton: 25.1µM; Cruzain inh noDet: inconclusive

Results for CCOC(=O)c1c(C)[nH]c(C)c1S(=O)(=O)N1CCC(C(=O)N2CCN(c3cccc(C)c3)C(C)C2)CC1 (centres undefined) ?
Cruzain Triton: inactive; Cruzain inh noDet: inconclusive

Results for O=C(CNC(=O)C1CCCCC1)Nc1ccc(Cl)cc1 ?
Cruzain Triton: inactive; Cruzain inh noDet: inactive

What do the screens show for `S=C(Nc1ccc(Oc2ccccc2)cc1)NC1CCCCCC1`?
Cruzain Triton: inactive; Cruzain inh noDet: inactive

From PubChem BioAssay
